Key:
Experiment in all cases: PBM binding z-score (relative to random genomic background probes); higher = stronger binding; sequences stand for … in GC…GCGATTGACAGCGTAGAATGAAGG
[1] = system: FXR:RXRa (NR concentration 270 nM, RXRa partner concentration 90 nM)
In short: (§1)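 The probes on custom Agilent 4×180K protein-binding microarrays were double-stranded, with 34-nt variable regions bearing direct-repeat seeds, single-nucleotide variants, half-site ablations and random human genomic background sequences. Incubation lasted 1 h with ligand-free nuclear receptor dimers in PBS pH 7.4, 2% milk, 0.02% Triton X-100, 1 mM DTT, 0.2 mg/mL BSA and 0.4 mg/ml salmon testes DNA. Antibodies against each partner (one per run) detected bound dimers, and fluorescence scans were regression-normalized. Binding z-scores take the random background probes as reference.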

[2] = system: LXRa:RXRa (NR concentration 270 nM, RXRa partner concentration 90 nM)
In short: as §1

[3] = system: LXRa homodimer (NR concentration 270 nM)
In short: as §1

[4] = system: LXRb:RXRa (NR concentration 270 nM, RXRa partner concentration 90 nM)
In short: as §1

[5] = system: LXRb homodimer (NR concentration 270 nM)
In short: as §1

[6] = system: PPARa:RXRa (NR concentration 270 nM, RXRa partner concentration 90 nM)
In short: as §1

[7] = system: PPARg:RXRa (NR concentration 180 nM, RXRa partner concentration 90 nM)
In short: as §1

[8] = system: PPARg:RXRa 270nM:90nM, anti-RXR (NR concentration 270 nM, RXRa partner concentration 90 nM)
In short: as §1

[9] = system: PPARg:RXRa 30nM:10nM, anti-RXR (NR concentration 30 nM, RXRa partner concentration 10 nM)
In short: as §1

[10] = system: PPARg:RXRa 90nM:30nM, anti-RXR (NR concentration 90 nM, RXRa partner concentration 30 nM)
In short: as §1

| Sequence | PBM binding z-score [1] | PBM binding z-score [2] | PBM binding z-score [3] | PBM binding z-score [4] | PBM binding z-score [5] | PBM binding z-score [6] | PBM binding z-score [7] | PBM binding z-score [8] | PBM binding z-score [9] | PBM binding z-score [10] |
| --- | --- | --- | --- | --- | --- | --- | --- | --- | --- | --- |
| ATCCCTAGGTAAAGATAGTTCAGTGAATGCAAAT | 0.139 | 4.49 | 0.337 | 0.881 | 0.0793 | 0.459 | 0.486 | -0.104 | -0.14 | -0.302 |
| TATACAGCGTCAAAGGCCAGAGTACGAATGTCGA | -0.579 | -0.473 | -0.358 | -0.616 | -0.382 | 0.0937 | 1.16 | 1.62 | 0.56 | 1.13 |
| TAGCCTAGGTCATGCGGGCCAGTCTAGTGTCGGC | 3.89 | 3.03 | -0.0115 | 1.36 | -0.0777 | 3.43 | 2 | 2.23 | -0.051 | 0.877 |
| CAAACTAGCTCACGAAAGGTCAAAGTCGAATGAC | 4.81 | 5.42 | 5.5 | 5.58 | 2.21 | 5.38 | 2.42 | 4.26 | 1.46 | 3.03 |
| TGAATGAGGGTAAAGATCAGGGAACGTGGCGTCG | 0.332 | 0.35 | -0.456 | -0.0766 | 0.875 | 2.98 | 4.39 | 5.94 | 4.5 | 6.32 |
| ATACCAAGGTGATCGTGTGGTCGTTGATACTAAC | 0.493 | 0.0735 | -0.0332 | 0.23 | -0.176 | 0.206 | 0.285 | 0.406 | -0.115 | -0.212 |
| TAGCCTAGGTCATTGGGCCAGAATAGTACGCATC | 4.53 | 3.53 | 0.524 | 2.31 | 0.302 | 4.07 | 3.79 | 3.88 | 1.11 | 2.46 |
| GGAACGAGGGCAAGTTGATAGTAGAGTTTGATGG | 0.866 | 0.53 | -0.29 | 0.413 | -0.108 | 1.74 | 1.01 | 0.848 | 0.216 | 0.579 |
| TCTTGCAGATCAAGCAGGTTAAGAAAGCCTGAGT | -0.529 | 0.00259 | -0.304 | 0.157 | -0.667 | 0.293 | -0.508 | 0.302 | 1.76 | 1.14 |
| CGAACTAGGTCATTGACACGACAGTGAATAGTAA | 5.16 | 3.65 | 0.689 | 2.48 | 0.158 | 4.67 | 7.57 | 6.21 | 3.95 | 5.54 |
| CCTGCTGGGCCATTCAGAGGTCATTGATCATATG | 2.79 | 4.29 | 6.46 | 4.01 | 0.198 | 3.65 | 0.755 | 1.86 | 0.0618 | 1.15 |
| CCTACTGGGCCATCAGGTCATTGAAATCAACGTT | 1.33 | 1.07 | 1.03 | 1.45 | -0.244 | 2.74 | 2.67 | 3.66 | 1.23 | 2.99 |
| CGAACGAGGGCATGAGTTAATAGCAAATGCCGAT | 0.396 | 0.206 | -0.633 | 0.117 | -0.921 | 1.49 | 1.64 | 1.98 | 0.666 | 1.58 |
| ATATGTAGATTAAGGGTCATTCAGGTTGGTTCGC | 3.93 | 4.24 | 3.27 | 3.96 | 1.38 | 4.74 | 6.74 | 6.77 | 6.28 | 7.43 |
| CTCGAAAGGTCGGTTGAGGTGAGTAGACGGATAA | 2.24 | 1.85 | 0.0366 | 1.44 | -0.503 | 2.76 | 0.386 | 1.51 | 0.222 | 0.586 |
| ATCTCTAGGTGAGACTCAGTTCAGTGAAGAACGC | 0.247 | 0.206 | 0.00794 | 0.271 | 0.0417 | 0.953 | 0.798 | 0.846 | 0.146 | 0.412 |
| GCTGCTAGGTCTACTGATGGTCAGCTAAAGCTCG | -0.686 | -0.0634 | -0.277 | -0.896 | -0.887 | -0.691 | -0.539 | -0.623 | -0.649 | -0.834 |
| CCTTACGTGTCAAGGTTATAGCACGGGTGGTACG | 0.976 | 0.929 | 0.288 | 0.638 | 0.609 | 1.36 | 0.992 | 0.8 | 0.3 | 0.364 |
| AATAGTTGGTCAGCTGAGGTCACACACAATTCGG | 3.52 | 3.25 | 3.1 | 3.57 | 1.05 | 3.81 | 2.21 | 2.14 | 0.525 | 1.25 |
| GCTAGTTGGACAGTAAAAGGTCACACACCGGTCG | 2.82 | 4.25 | 4.25 | 4.22 | 0.188 | 4.4 | 2.61 | 3.78 | 1.89 | 3.36 |
| CCTACTGTGCCAAAGGTCATTGATTCCAATGCTC | 5.48 | 5.82 | 5.32 | 5.34 | 2.14 | 6.17 | 11.4 | 9.67 | 9.47 | 10.3 |
| CCTATTAGTTGACCCTAAGGGCAACCGAAGCTCG | 4.38 | 3.57 | 1.02 | 3.56 | 1.04 | 4.53 | 1.6 | 3.34 | 0.981 | 2.19 |
| ACTATAAGTTGAGACGAGGGCAACCGATAGGTTG | 1.18 | 0.684 | -0.161 | 0.115 | -0.00417 | 0.691 | 1.01 | 0.487 | 0.313 | 0.578 |
| CCTAGCAGGCCAAGCTGGGTCACTCAAGGCTTGA | 1.55 | 0.966 | -0.429 | 0.821 | -1.36 | 1.82 | -0.199 | 0.0206 | -0.847 | -0.107 |

Source: the supplement of paper PMC6555819
